In the library only some 12% were active in any assay of this set; here they are far more common.
JMJD2A Tudor: qHTS Assay for Inhibitors of JMJD2A-Tudor Domain. Potency, µM (doses to about 114 µM), inactives show at the highest dose activity change, negative = inhibition, usual class: inhibitors. Lysine-specific demethylase 4A (Homo sapiens), O75164. AlphaScreen JMJD2A-Tudor / H3K4me3 peptide binding. 390,000 tested, 4.4% active; also: % is scaled to controls: 0 for no effect and ±100 for the full control effect; nearly all actives have a fitted effect of over 50% in size
Target sequence (O75164 whole entry, looked up, the tested form may be a part): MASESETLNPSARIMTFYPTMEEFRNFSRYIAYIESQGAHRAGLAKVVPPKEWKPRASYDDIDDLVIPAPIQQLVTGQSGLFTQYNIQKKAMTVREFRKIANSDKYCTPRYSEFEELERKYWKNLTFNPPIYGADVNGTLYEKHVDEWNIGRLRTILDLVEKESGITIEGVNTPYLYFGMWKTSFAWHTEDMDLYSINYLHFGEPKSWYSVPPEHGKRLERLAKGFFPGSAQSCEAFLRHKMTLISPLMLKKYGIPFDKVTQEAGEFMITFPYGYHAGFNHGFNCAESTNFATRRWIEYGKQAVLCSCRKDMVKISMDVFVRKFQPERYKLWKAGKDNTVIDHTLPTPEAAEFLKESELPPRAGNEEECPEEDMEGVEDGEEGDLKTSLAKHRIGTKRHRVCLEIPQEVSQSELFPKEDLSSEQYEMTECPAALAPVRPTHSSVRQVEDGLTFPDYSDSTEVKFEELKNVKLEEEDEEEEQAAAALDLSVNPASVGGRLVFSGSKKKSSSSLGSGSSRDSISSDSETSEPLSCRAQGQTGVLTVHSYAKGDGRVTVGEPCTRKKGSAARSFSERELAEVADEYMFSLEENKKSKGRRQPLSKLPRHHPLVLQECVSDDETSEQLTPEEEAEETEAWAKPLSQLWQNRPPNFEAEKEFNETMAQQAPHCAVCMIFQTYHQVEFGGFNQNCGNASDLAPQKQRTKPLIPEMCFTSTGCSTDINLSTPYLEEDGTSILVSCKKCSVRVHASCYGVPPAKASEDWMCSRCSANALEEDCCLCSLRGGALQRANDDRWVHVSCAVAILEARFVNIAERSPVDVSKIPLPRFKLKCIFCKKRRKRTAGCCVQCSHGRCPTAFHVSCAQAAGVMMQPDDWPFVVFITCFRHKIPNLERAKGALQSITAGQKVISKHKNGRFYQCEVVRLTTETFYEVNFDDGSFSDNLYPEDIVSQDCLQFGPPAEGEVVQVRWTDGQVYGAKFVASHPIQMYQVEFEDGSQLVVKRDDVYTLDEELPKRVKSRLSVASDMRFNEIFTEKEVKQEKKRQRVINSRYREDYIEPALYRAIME
G9a block: qHTS Assay for Inhibitors of Histone Lysine Methyltransferase G9a; Histone-lysine N-methyltransferase EHMT2 (Homo sapiens), Q96KQ7; G9a H3K9 monomethylation, AlphaScreen, 2 h; Potency, µM (top dose mostly 102 µM), without a hit: at the top dose activity, negative = inhibition, hits mostly inhibitors; 350,000 tested, 8.8% active; AID 504332, 2011; also: % is scaled to controls: 0 for no effect and ±100 for the full control effect; nearly all actives have a fitted effect of over 75% in size
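Using a bead-based AlphaScreen, monomethylated H3K9 product from 2 h room-temperature reactions (G9a 20 nM, peptide 500 nM, SAM 20 uM) was detected with 0.5 ug/mL rabbit anti-H3K9me1 antibody.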
BAZ2B inh: qHTS Assay for Inhibitors of BAZ2B. AID 504333, 2011. Bromodomain adjacent to zinc finger domain protein 2B (Homo sapiens), Q9UIF8. Potency, µM (highest dose often 114 µM), inactives show top-dose activity change, negative = inhibition, most hits filed as inhibitors. 360,000 tested, 4.4% active. AlphaScreen BAZ2B-H3K14Ac peptide displacement; also: % is scaled to controls: 0 for no effect and ±100 for the full control effect; nearly all actives have a fitted effect of over 60% in size
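Multi-concentration screen (max 110 uM) measuring displacement of acetylated histone H3 peptide from BAZ2B by AlphaScreen, using 50 nM protein, 50 nM peptide and 10 ug/mL streptavidin donor plus Ni-chelate acceptor beads.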
HP1b binding inh: HTS for Inhibitors of HP1-beta Chromodomain Interactions with Methylated Histone Tails; Potency, µM (top dose mostly 114 µM), for the others: at the highest dose activity change, negative = inhibition, most hits filed as inhibitors; 390,000 tested, 0.56% active; AID 540317, 2011; Chromobox protein homolog 1 (Homo sapiens), P83916; AlphaScreen HP1-beta / biotin-H3K9me3 peptide binding; also: nearly all actives have a fitted effect of over 70% in size
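HP1-beta protein (50 nM final) preincubated 30 min at room temperature with biotinylated H3(1-18)K9me3 peptide (50 nM) in PBS pH 7.4, 0.01% Tween-20, then compound added for 30 min. AlphaScreen streptavidin donor/nickel chelate acceptor beads (10 ug/mL final), 30 min dark, luminescence read.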
TDP1 block: qHTS Assay for Inhibitors of Tyrosyl-DNA Phosphodiesterase (TDP1). 350,000 tested, 0.28% active. Potency, µM (top dose mostly 130 µM), inactives show at the highest dose activity change, negative = inhibition, usual class: inhibitors. recombinant TDP1, AlphaScreen DNA substrate cleavage; also: % is scaled to controls: 0 for no effect and ±100 for the full control effect; nearly all actives have a fitted effect of over 40% in size
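Signal: AlphaScreen proximity between streptavidin donor and anti-FITC acceptor beads on intact substrate. Reaction: Tdp1 1 nM, substrate 15 nM final, 5 min RT after 15 min compound preincubation.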
Sfp PPTase inh: qHTS Assay for Inhibitors of Bacillus subtilis Sfp phosphopantetheinyl transferase (PPTase); 4'-phosphopantetheinyl transferase ffp (Bacillus subtilis), Q9F4F7; AID 1490, 2009; Potency, µM, without a hit: largest response in the series, negative = inhibition, most hits filed as inhibitors; Biochemical Sfp PPTase activity, qHTS; 310,000 tested, 3.5% active;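 also: the enzyme is Sfp with the accession as filed and its product quenches rhodamine fluorescence; 0% = enzyme reaction without inhibitor and -100% = no enzyme wells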
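Reaction rates are the 30-min fluorescence difference (ex 525, em 598 nm) in wells containing 15 nM Sfp, 5 uM rhodamine-CoA and 12.5 uM BHQ-2-YbbR at pH 7.6 with 10 mM MgCl2.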
Starred values were filed as active, the others as inactive; u = inconclusive; x = not tested or not shown; [ ] = remark or other dose. Calls follow the shape of the dose curve; as a rule, active = well fitted curve in the direction sought with a large enough effect; inconclusive = small, poorly fitted or top-dose-only effect, or another doubt; inactive = no such curve, though single readings can be large; an effect the other way counts as inactive or inconclusive. Potency is read from the fitted curve at half-maximal effect.

SMILES	JMJD2A Tudor	G9a block	BAZ2B inh	HP1b binding inh	TDP1 block	Sfp PPTase inh
COc1ccccc1NS(=O)(=O)c1cc(NC(=O)COc2ccccc2F)ccc1N1CCOCC1	-19.4%	x	x	17.8µM*	0.7%	x
CCc1cccc(OCCCCNCCCOC)c1	6.31µM*	12.6µM*	u	u	-2.6%	u
CNC1(C(N)=O)CCNCC1	-14.1%	5.4%[12.7 µM]	0.1%	43.8%	x	7.1%
O=C(c1cccc(S(=O)(=O)N2CCOCC2)c1)N1CCN(Cc2ccc3c(c2)OCO3)CC1	-10.9%	39.8µM*	-25.9%	14.6%	2.5%	6.6%
N=c1c2c(-c3ccccc3)c(-c3ccccc3)n(Cc3ccccc3)c2ncn1CCCn1ccnc1	u	u	50.1µM*	-10.1%	5.9%	u
CCOC(=O)C1=C(CN2c3ccccc3CC2C)NC(=O)NC1c1ccccc1 (stereo not drawn)	u	u	50.1µM*	u	9.6%	-6.5%
COc1ccc(/C=N/NC(=O)/C(=C/c2ccccc2)CCO)cc1	79.4µM*	36.8%[59 µM]	-1.2%	1.1%	2.7%	2.7%
CC(=NNS(=O)(=O)c1cccc([N+](=O)[O-])c1)c1ccc(-n2ccnc2)cc1	-24.3%	x	x	0.2%	0.0%	x
COc1ccc(S(=O)(=O)N2CCOCC2)cc1NC(=O)CCc1nc2ccccc2c(=O)[nH]1	-3.7%	u	-16.5%	9.8%	4.5%	-24.6%
Cc1c(NS(=O)(=O)c2cc(C(=O)OCC(=O)N3CCC(C)CC3)ccc2Cl)c(=O)n(-c2ccccc2)n1C	-8.9%	-0.8%	-12.7%	45.0%	-2.3%	16.6%
CCCCn1nnc(NC(=S)NC(=O)c2ccc(-c3cccc(Cl)c3Cl)o2)n1	u	44.7µM*	-7.7%	-23.9%	8.2%	u
CCCCCCCC1CC(/C(C)=N/NC(N)=O)OC1=O (stereo not drawn)	39.8µM*	2.2%	2.5%	6.4%	-2.6%	24.5%
COc1ccc(CCNC(=O)Cn2c(=O)n(-c3ccc(OC)c(OC)c3)c(=O)c3ccccc32)cc1OC	-7.5%	-0.3%[59 µM]	-6.3%	17.9%	0.9%	x
CC1=NOC(=O)/C1=C/c1ccc(O)c(Cl)c1	-17.4%	50.1µM*	50.1µM*	9.9%	x	-34.7%
Cc1ccc(C(=O)NCC(=O)N2CCC(Cc3ccccc3)CC2)cc1	-16.6%	100.3%	-1.2%	18.3%[57 µM]	2.7%	10.2%
CNC(=O)c1cnc2sc(N3CCCCCC3)nn2c1=O	-8.3%	16.7%[59 µM]	-16.3%	-11.3%	7.1%	x
NC(=O)CSc1nnc(-c2ccccc2F)n1C1CC1	4.5%	7.3%	1.3%	15.4%	4.2%[0.0935 µM]	15.8%
COc1ccc(-c2cc(=O)c3ccccc3o2)cc1OC	x	x	x	x	8.1%[56.1 µM]	35.5µM*
CC1(C)CC(=O)c2sc(NS(=O)(=O)c3ccc(Br)cc3)nc2C1	-6.5%	50.1µM*	-9.3%	28.5%	-5.5%	-2.8%
O=C(NCCN1CCCCC1)Nc1ccc([N+](=O)[O-])cc1	-11.7%	79.4µM*	-8.9%	7.3%	x	6.4%
COCCCNC(=O)c1ccc(Cn2c(SCc3ccc(F)cc3)nc3cccnc32)cc1	3.3%	0.8%[59 µM]	-1.4%	28.3%	1.2%	x
Cc1ccc(S(=O)(=O)CC(=O)Nc2ccc3nc(C)sc3c2)cc1	-1.4%	9.1%[59 µM]	-18.3%	34.4%	4.2%	17.3%
CCOc1ccc(/C=N/Nc2nc(C)cs2)c(O)c1	u	x	u	19.0%	x	u
COCC(=O)Nc1nnc(-c2cccs2)s1	-7.8%	44.7µM*	4.2%	25.7%	7.0%	-12.2%
O=C(C1CCN(Cc2ccc(F)cc2)CC1)N(CCc1ccccc1)Cc1ccccc1	6.31µM*	12.6µM*	u	u	7.7%	-20.6%
SMILES	JMJD2A Tudor	G9a block	BAZ2B inh	HP1b binding inh	TDP1 block	Sfp PPTase inh
Cc1onc(-c2c(F)cccc2Cl)c1C(=O)O/N=C(\N)c1ccc([N+](=O)[O-])o1	-31.7%	39.8µM*	u	-4.2%	8.9%	10.5%
Cc1onc(-c2ccccc2)c1C(=O)N1CCCC1	-17.3%	55.2%	50.1µM*	31.8%	3.8%	14.1%
CN(C)S(=O)(=O)c1ccc(SCC(=O)Nc2ccc3c(c2)OCCO3)nc1	-20.0%	39.8µM*	13.2%	9.0%	0.3%	x
CCCNC(=O)c1ccc(C)c(NC(=O)C2=C(C)OCCS2)c1	-9.8%	-11.9%	0.2%	75.2%	x	1.1%
O=C(C1CC(=O)N(c2ccc3c(c2)OCCO3)C1)N1CCN(c2ccccc2O)CC1 (stereo not drawn)	-10.7%	67.8%	-0.5%	23.3%	2.8%	15.8%
COc1cccc(C(=O)Nc2ccc(NC(C)=O)cc2)c1	-17.9%	19.6%[12.7 µM]	4.3%	16.0%	5.9%	15.0%
COc1cccc(-c2nc(-c3ccccc3)nc(N3CCN(C)CC3)c2C#N)c1	56.2µM*	50.1µM*	u	-8.5%	5.5%	-26.7%
Cc1ccc(Cn2ccc(NC(=O)c3noc4c3CCc3ccccc3-4)n2)cc1	-2.0%	29.9%[59 µM]	-6.6%	16.4%	4.6%	15.8µM*
CC1(C)Cc2nc3oc4c(=S)nc[nH]c4c3cc2CO1	25.1µM*	44.7µM*	7.0%	24.6%	1.1%	22.4µM*
CCOC(=O)[C@H]1[C@H]2COc3ccc(Cl)cc3[C@@H]2N2C(=O)c3ccccc3NC(=O)[C@@]12C	-24.1%	5.6%[2.33 µM]	-1.3%	34.4%	2.6%	x
C=C(C)CCC1(C)NC(=O)N(c2ccccc2)N1 (stereo not drawn)	-1.8%	u	-18.6%	26.3%	-5.9%	-9.1%
COc1ccc(NC(=O)C2CCN(C(=O)c3ccccc3)CC2)c(OC)c1	-3.1%	-6.7%[59 µM]	x	5.9%	-4.2%	8.7%
Cc1occc1-c1nnc(SCC(=O)N2CCCCC2)n1C	-7.6%	-6.7%	-4.6%	16.9%	-2.6%	x
O=C1Nc2ccccc2S/C1=C/NCc1ccccc1Cl	50.1µM*	31.6µM*	u	-23.6%	2.6%	56.2µM*
O=C1CSC(=S)N1c1cccc(Cl)c1	-13.0%	-17.2%	-21.2%	23.0%	x	-3.9%
